# Test results: ChEMBL document CHEMBL1961873, “Compounds: GSK PKIS; Assays: Nanosyn kinase panel” (2012)
# Key:
# [1] = target: Sphingosine kinase 1 (Homo sapiens) (UniProt Q9NYA1); details: at 1 µM;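 also: mean SPHK1 inhibition value reported from the GSK PKIS kinase panel screen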
# [2] = target: T1, Sphingosine kinase 2 (Homo sapiens) (UniProt Q9NRA0); details: at 0.1 µM
# T1 sequence (whole entry): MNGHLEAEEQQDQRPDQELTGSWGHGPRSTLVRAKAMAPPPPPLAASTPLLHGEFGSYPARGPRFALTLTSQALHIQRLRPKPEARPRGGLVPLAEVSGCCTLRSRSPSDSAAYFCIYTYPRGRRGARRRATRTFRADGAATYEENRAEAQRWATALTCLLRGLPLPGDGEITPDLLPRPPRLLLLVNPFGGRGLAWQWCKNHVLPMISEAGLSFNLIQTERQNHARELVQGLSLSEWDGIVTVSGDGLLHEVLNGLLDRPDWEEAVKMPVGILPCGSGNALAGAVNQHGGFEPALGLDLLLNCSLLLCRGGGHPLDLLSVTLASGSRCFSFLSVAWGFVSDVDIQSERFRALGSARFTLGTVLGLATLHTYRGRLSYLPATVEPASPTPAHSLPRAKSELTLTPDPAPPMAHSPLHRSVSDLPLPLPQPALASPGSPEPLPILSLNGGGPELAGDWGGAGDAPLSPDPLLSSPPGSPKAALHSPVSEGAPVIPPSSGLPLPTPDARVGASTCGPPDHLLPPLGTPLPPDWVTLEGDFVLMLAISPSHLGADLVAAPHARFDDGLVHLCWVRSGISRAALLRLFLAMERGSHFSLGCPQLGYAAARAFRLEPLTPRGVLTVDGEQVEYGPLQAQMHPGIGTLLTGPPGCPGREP
# [3] = target: T1, Sphingosine kinase 2 (Homo sapiens); details: at 1 µM
# [4] = target: Casein kinase II subunit alpha (Homo sapiens) (UniProt P68400); details: at 0.1 µM
# Chain of Casein kinase II subunit alpha (Homo sapiens) (P68400 whole entry, looked up): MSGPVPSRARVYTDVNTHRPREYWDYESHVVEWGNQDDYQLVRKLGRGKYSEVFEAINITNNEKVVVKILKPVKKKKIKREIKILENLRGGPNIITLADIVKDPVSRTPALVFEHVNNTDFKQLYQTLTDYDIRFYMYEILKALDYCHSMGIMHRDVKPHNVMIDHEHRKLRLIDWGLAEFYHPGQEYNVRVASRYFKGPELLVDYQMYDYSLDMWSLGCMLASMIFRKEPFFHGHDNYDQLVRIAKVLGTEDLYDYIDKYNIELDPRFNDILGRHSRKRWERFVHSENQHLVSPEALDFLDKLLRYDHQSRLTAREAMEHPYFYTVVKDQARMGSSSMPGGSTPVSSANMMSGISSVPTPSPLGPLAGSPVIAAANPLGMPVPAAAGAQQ
# [5] = target: Casein kinase II subunit alpha (Homo sapiens) (UniProt P68400); details: at 1 µM
# [6] = target: T2, Inhibitor of nuclear factor kappa-B kinase subunit alpha (Homo sapiens) (UniProt O15111); details: at 0.1 µM
# T2 sequence (whole entry): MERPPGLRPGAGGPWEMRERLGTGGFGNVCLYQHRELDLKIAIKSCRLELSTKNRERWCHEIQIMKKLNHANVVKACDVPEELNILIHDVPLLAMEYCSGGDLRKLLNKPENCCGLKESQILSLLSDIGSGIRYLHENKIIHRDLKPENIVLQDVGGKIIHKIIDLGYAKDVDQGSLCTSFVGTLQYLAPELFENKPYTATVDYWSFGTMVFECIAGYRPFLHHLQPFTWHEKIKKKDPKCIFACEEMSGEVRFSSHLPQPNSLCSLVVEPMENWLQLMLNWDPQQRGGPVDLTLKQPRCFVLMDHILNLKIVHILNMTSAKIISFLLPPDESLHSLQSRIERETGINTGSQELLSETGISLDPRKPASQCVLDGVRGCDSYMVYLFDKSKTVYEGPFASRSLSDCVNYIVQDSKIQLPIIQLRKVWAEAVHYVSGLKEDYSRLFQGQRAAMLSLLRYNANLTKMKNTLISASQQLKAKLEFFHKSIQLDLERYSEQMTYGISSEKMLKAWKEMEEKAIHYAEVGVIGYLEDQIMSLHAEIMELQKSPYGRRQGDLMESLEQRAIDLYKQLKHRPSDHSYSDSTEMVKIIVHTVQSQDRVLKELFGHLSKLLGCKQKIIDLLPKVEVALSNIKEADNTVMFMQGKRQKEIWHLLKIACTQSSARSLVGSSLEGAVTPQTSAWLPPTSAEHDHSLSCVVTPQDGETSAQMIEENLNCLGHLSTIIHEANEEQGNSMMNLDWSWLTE
# [7] = target: T2, Inhibitor of nuclear factor kappa-B kinase subunit alpha (Homo sapiens); details: at 1 µM
# [8] = target: T3, Inhibitor of nuclear factor kappa-B kinase subunit beta (Homo sapiens) (UniProt O14920); details: at 0.1 µM
# T3 sequence (whole entry): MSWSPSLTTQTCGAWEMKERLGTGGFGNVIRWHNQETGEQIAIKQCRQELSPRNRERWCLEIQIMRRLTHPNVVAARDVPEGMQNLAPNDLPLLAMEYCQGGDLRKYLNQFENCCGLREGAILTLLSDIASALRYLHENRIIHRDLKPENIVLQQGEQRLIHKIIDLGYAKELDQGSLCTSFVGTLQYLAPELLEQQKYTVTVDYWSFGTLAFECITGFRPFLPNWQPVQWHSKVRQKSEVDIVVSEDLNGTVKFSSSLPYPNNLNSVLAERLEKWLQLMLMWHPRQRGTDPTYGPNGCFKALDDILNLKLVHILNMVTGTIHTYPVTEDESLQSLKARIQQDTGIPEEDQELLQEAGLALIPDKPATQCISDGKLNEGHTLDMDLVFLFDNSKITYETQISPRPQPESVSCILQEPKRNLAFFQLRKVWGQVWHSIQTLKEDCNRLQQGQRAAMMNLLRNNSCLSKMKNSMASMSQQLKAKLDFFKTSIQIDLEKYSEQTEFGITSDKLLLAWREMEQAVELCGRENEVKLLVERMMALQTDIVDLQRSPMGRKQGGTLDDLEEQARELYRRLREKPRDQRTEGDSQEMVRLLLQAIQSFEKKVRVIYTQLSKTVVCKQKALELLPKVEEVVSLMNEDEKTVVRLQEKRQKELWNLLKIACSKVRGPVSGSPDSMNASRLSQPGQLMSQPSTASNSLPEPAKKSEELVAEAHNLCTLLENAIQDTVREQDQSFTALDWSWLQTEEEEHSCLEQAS
# [9] = target: T3, Inhibitor of nuclear factor kappa-B kinase subunit beta (Homo sapiens); details: at 1 µM
# [10] = target: T4, Inhibitor of nuclear factor kappa-B kinase subunit epsilon (Homo sapiens) (UniProt Q14164); details: at 0.1 µM;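 also: mean inhibition of IKKε reported, from the GSK PKIS dataset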
# T4 sequence (whole entry): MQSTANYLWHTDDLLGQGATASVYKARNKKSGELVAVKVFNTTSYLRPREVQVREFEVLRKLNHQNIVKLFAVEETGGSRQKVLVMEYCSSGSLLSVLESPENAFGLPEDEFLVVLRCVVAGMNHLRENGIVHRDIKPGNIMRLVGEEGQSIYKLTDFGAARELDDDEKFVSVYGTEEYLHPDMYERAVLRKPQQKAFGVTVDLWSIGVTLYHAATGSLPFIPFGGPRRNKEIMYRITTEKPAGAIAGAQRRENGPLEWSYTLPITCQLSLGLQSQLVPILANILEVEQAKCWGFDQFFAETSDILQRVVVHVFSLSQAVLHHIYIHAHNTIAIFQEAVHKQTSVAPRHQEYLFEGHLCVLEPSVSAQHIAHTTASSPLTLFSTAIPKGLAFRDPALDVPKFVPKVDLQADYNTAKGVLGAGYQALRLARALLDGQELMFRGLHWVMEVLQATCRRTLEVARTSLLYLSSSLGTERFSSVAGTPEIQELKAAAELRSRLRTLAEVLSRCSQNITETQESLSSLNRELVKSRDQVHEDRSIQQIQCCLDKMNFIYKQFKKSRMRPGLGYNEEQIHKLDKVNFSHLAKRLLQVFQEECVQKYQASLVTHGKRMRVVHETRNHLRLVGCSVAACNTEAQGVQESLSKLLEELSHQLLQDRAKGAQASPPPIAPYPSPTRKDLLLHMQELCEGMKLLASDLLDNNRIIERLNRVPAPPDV
# Chain of Sphingosine kinase 1 (Homo sapiens) (Q9NYA1 whole entry): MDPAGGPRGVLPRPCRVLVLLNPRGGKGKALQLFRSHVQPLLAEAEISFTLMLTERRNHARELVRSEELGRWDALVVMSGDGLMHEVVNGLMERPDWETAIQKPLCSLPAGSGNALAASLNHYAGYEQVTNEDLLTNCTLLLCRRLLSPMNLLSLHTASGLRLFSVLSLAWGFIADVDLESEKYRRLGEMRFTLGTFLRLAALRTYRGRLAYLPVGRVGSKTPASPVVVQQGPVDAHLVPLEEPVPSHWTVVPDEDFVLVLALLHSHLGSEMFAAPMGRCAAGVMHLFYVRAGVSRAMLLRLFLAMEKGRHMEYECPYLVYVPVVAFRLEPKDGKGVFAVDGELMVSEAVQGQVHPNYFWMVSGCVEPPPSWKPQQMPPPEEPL
smiles,measurement,setting,value
COc1cccc(/C=N/Nc2ncnc3c2cnn3-c2cccc(OC)c2)c1,inhibition,[1],0.34%
same,inhibition,[2],-0.71%
same,inhibition,[3],-0.63%
same,inhibition,[4],5.99%
same,inhibition,[5],3.05%
same,inhibition,[6],7.48%
same,inhibition,[7],-3.48%
same,inhibition,[8],6.4%
same,inhibition,[9],6%
same,inhibition,[10],4.37%
